This is an account of results in PubChem BioAssay (NCI).

Holding throughout (assay): NCI-60 one-dose screen, 48 h (100 = growth as untreated, 0 = no growth, -100 = all killed)
One experiment has as its system NCI-H23 lung. To be noted: 10 µM unless noted.
Another experiment concerns NCI-H226 lung. To be noted: 10 µM unless noted.
The next experiment deals with NCI-H322M lung. To be noted: 10 µM unless noted.
The test system of the next experiment is NCI-H460 lung. To be noted: 10 µM unless noted.
Another experiment relates to HOP-92 NSCLC. To be noted: 10 µM.
The next experiment has as its system NCI-H522 lung. To be noted: 10 µM.
Another experiment has as its system A549/ATCC NSCLC. To be noted: 10 µM unless noted.
For another experiment, the system named is 786-0 renal. To be noted: 10 µM unless noted.
In the next experiment the test system is DU-145 prostate. To be noted: 10 µM unless noted.
The test system of the next experiment is K-562 leukemia. To be noted: 10 µM unless noted.
The subject of the next experiment is MALME-3M melanoma. To be noted: 10 µM unless noted.
The next experiment deals with MDA-MB-231 breast. To be noted: 10 µM unless noted.
In another experiment the test system is RXF 393 renal. To be noted: 10 µM unless noted.
The test system of the next experiment is SF-268 CNS. To be noted: 10 µM unless noted.
In the next experiment the test system is SF-295 CNS. To be noted: 10 µM unless noted.
A further experiment relates to SF-539 CNS. To be noted: 10 µM unless noted.
The subject of a further experiment is UACC-257 melanoma. To be noted: 10 µM unless noted.
The next experiment relates to M14 melanoma. To be noted: 10 µM unless noted.
The test system of a further experiment is COLO 205 colon. To be noted: 10 µM unless noted.

About 83,000 compounds went through this panel and 20% of them were active in at least one assay; those are over-represented in the sample as a whole.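 Treatment: one concentration, 48 hours, 96-well format. Scoring: percent growth, with anything below 10 considered active.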 A number with no mark means an inactive call. Calls of active or inactive are those of the source.

`COc1cc2ncnc(Nc3ccc4c(cnn4C(=O)Nc4ccccc4)c3)c2cc1OC`: the growth with NCI-H23 lung is 100%; in the experiment with NCI-H226 lung it was 103%; in the experiment on NCI-H322M lung it was 81.1%; in the experiment on NCI-H460 lung, 103%; with HOP-92 NSCLC, 82.8%; in the experiment on NCI-H522 lung, 89.4%. The growth in the experiment on A549/ATCC NSCLC was 72.9%; in the experiment with 786-0 renal it was 81.5%; with DU-145 prostate, 89.3%; in the experiment on K-562 leukemia, 58.3%; in the experiment on MALME-3M melanoma, 85.6%; with MDA-MB-231 breast, 112%. The growth in the experiment on RXF 393 renal was 87.3%; in the experiment with SF-268 CNS it was 97.2%; with SF-295 CNS it was 100%; in the experiment on SF-539 CNS, 86.1%; with UACC-257 melanoma it was 94.9%; with M14 melanoma it was 95.7%.
Turning to `COc1ccc(CN2C(=O)/C(=C\C(=O)c3ccc(OCCN4CCCCC4)cc3)c3ccccc32)cc1`, the growth with NCI-H23 lung is 74.5%; with NCI-H226 lung it was 89.6%; in the experiment on NCI-H322M lung, 91.4%; in the experiment with NCI-H460 lung, 94.7%; in the experiment with HOP-92 NSCLC it was 39%; in the experiment with NCI-H522 lung, 26%. For the same compound, the growth with A549/ATCC NSCLC was 96.4%; with 786-0 renal, 37.4%; in the experiment on COLO 205 colon it was 76.7%; with DU-145 prostate it was 66%; in the experiment with K-562 leukemia, 2.32% (active); with MDA-MB-231 breast it was 84.8%. In addition, the growth is 61.7% with RXF 393 renal; 82.7% in the experiment with SF-268 CNS; 91.5% in the experiment with SF-295 CNS; 86.4% in the experiment with SF-539 CNS; 99% in the experiment with UACC-257 melanoma; 72.1% in the experiment with M14 melanoma.
As for `COc1ccc(-c2nc(SCC(C)C)nc(Nc3ccccc3)c2C#N)cc1`, the growth in the experiment with NCI-H23 lung was 86.3%; in the experiment on NCI-H226 lung it was 83%; in the experiment on NCI-H322M lung, 70.8%; in the experiment with NCI-H460 lung, 18.7%; with HOP-92 NSCLC it was 88%; with NCI-H522 lung it was 88.3%. Besides, the growth in the experiment with A549/ATCC NSCLC was 48%; in the experiment with 786-0 renal, 51.9%; in the experiment on DU-145 prostate it was 100%; in the experiment with K-562 leukemia, 82.1%; with MALME-3M melanoma, 96%; with MDA-MB-231 breast, 93.5%. The growth is 98.8% in the experiment with RXF 393 renal; 87.9% with SF-268 CNS; 77.1% with SF-295 CNS; 70.5% in the experiment with SF-539 CNS; 83.8% in the experiment with UACC-257 melanoma; 95.8% in the experiment on M14 melanoma.
Consider `COc1cc2ncnc(-n3ncc4cc(NC(=O)Nc5ccc(Cl)c(Cl)c5)ccc43)c2cc1OC`, for which the growth was -54% (active) with NCI-H23 lung; -63.4% (active) with NCI-H226 lung; -46.1% (active) with NCI-H322M lung; -53.9% (active) in the experiment with NCI-H460 lung; -57.2% (active) in the experiment with HOP-92 NSCLC; 1.38% (active) with NCI-H522 lung. The growth is 0.341% (active) with A549/ATCC NSCLC; -43.4% (active) with 786-0 renal; 1.5% (active) in the experiment on DU-145 prostate; 10.7% in the experiment with K-562 leukemia; -44.3% (active) with MALME-3M melanoma; -74.3% (active) with MDA-MB-231 breast. Further, the growth in the experiment with RXF 393 renal is -86.7% (active); in the experiment on SF-268 CNS it was -34.8% (active); in the experiment with SF-295 CNS, -66.8% (active); with SF-539 CNS, -70.6% (active); in the experiment on UACC-257 melanoma, -10.3% (active); in the experiment with M14 melanoma, -41% (active).
For `COc1nc(OC)nc(-c2cc(-c3cc(OC)c(OC)c(OC)c3)no2)n1`, the growth in the experiment on NCI-H23 lung is 101%; with NCI-H226 lung, 92.8%; with NCI-H322M lung, 115%; in the experiment on NCI-H460 lung, 101%; in the experiment on HOP-92 NSCLC, 95.4%; in the experiment with NCI-H522 lung it was 95.7%. Moreover, the growth was 88.8% in the experiment with A549/ATCC NSCLC; 93.9% in the experiment on 786-0 renal; 105% with DU-145 prostate; 95.1% in the experiment with K-562 leukemia; 110% with MALME-3M melanoma; 90.5% in the experiment with MDA-MB-231 breast. Also, the growth is 94.8% in the experiment with RXF 393 renal; 100% with SF-268 CNS; 104% with SF-295 CNS; 112% with SF-539 CNS; 99.6% in the experiment with UACC-257 melanoma; 111% in the experiment with M14 melanoma.
As to `O=S(=O)(Cc1cccc2c(CS(=O)(=O)c3ccc(Cl)cc3)cccc12)c1ccc(Cl)cc1`, the growth in the experiment with NCI-H23 lung was 98%; with NCI-H226 lung, 107%; in the experiment with NCI-H322M lung, 86.7%; in the experiment on NCI-H460 lung it was 72.4%; in the experiment on HOP-92 NSCLC, 97.1%; with NCI-H522 lung, 96.4%. Moreover, the growth is 84.3% in the experiment with A549/ATCC NSCLC; 119% in the experiment with 786-0 renal; 83% in the experiment with COLO 205 colon; 91.2% with DU-145 prostate; 83.2% in the experiment on K-562 leukemia; 97.3% in the experiment on MDA-MB-231 breast. Further, the growth was 109% with RXF 393 renal; 92.5% with SF-268 CNS; 94.3% with SF-539 CNS; 107% in the experiment on UACC-257 melanoma; 102% with M14 melanoma.
For `N=C(N)c1ccc(-c2ccc(-c3ccc(Cl)cc3)s2)s1`, the growth is -69.9% (active) with NCI-H23 lung; -53.3% (active) with NCI-H226 lung; -74.9% (active) in the experiment with NCI-H322M lung; -66.2% (active) in the experiment on NCI-H460 lung; -71.6% (active) in the experiment with HOP-92 NSCLC; -2.36% (active) in the experiment on NCI-H522 lung. The growth in the experiment on A549/ATCC NSCLC is -69.1% (active); in the experiment with 786-0 renal, -62.6% (active); in the experiment on DU-145 prostate, -87.8% (active); with K-562 leukemia, -45.8% (active); in the experiment on MALME-3M melanoma, -29.9% (active); with MDA-MB-231 breast it was -80.5% (active). The growth in the experiment on RXF 393 renal was -85% (active); in the experiment with SF-268 CNS, -68.6% (active); in the experiment on SF-295 CNS, -68.8% (active); in the experiment with SF-539 CNS it was -86.7% (active); in the experiment on UACC-257 melanoma, -37.7% (active); in the experiment on M14 melanoma, -72.7% (active).
For `COc1cc(OC)c(NC(=O)n2ncc3cc(Nc4ncnc5ccccc45)ccc32)cc1Cl`, the growth in the experiment with NCI-H23 lung is 97.5%; with NCI-H226 lung, 104%; with NCI-H322M lung, 14.1%; with NCI-H460 lung, 108%; with HOP-92 NSCLC, 87.3%; in the experiment on NCI-H522 lung it was 72.1%. The growth with A549/ATCC NSCLC is 80.3%; with 786-0 renal it was 73.1%; with DU-145 prostate, 56.9%; in the experiment on K-562 leukemia, 99.4%; in the experiment with MALME-3M melanoma, 110%; in the experiment with MDA-MB-231 breast, 97.2%. In addition, the growth in the experiment with RXF 393 renal was 88.4%; in the experiment on SF-268 CNS, 87.4%; in the experiment with SF-295 CNS it was 98.7%; with SF-539 CNS, 99.5%; in the experiment on UACC-257 melanoma, 118%; with M14 melanoma, 100%.
In the case of `COc1ccc(-c2nc(SCC(C)C)nc(Nc3ccc([N+](=O)[O-])cc3)c2C#N)cc1`, the growth in the experiment with NCI-H23 lung was 98.5%; with NCI-H226 lung, 85.3%; in the experiment with NCI-H322M lung, 86.8%; in the experiment on NCI-H460 lung it was 57%; with HOP-92 NSCLC it was 93.3%; in the experiment with NCI-H522 lung, 92%. Besides, the growth is 61.5% in the experiment on A549/ATCC NSCLC; 94.7% with 786-0 renal; 107% in the experiment on DU-145 prostate; 93% in the experiment with K-562 leukemia; 98% in the experiment with MALME-3M melanoma; 94.6% in the experiment with MDA-MB-231 breast. Further, the growth was 107% in the experiment on RXF 393 renal; 93.2% with SF-268 CNS; 84.3% with SF-295 CNS; 99.8% in the experiment on SF-539 CNS; 85.2% with UACC-257 melanoma; 103% in the experiment with M14 melanoma.
